From PubChem BioAssay (NCI)
Compounds without any hit were thinned out: in the full panel of roughly 79,000, 15% have a hit. Unmarked numbers belong to inactive results. Activity calls are given as the source filed them. No stated cut-off is given here; in the data, active means growth inhibition above about 70%; inactive means the rest.

Assay: NCI Yeast Anticancer Drug Screen. Data for the wt2 strain (AID 169);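 further: 0% = growth of vehicle-treated yeast cultures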
Settings: S. cerevisiae wt2 strain growth inhibition, hits give high values
Method: Growth inhibition of yeast strains with defined genetic alterations is measured as a screen for potential anti-cancer activity. Selected strains with alterations in DNA damage repair or cell cycle control were exposed to compounds and growth inhibition was measured relative to vehicle treated controls. The strain used in this assay is wt2

SMILES | growth inhibition (at 1.2 µM) | growth inhibition (at 3.7 µM) | growth inhibition (at 11.0 µM) | growth inhibition (at 33.0 µM) | growth inhibition (at 100.0 µM)
Cc1oc2ccccc2c(=O)c1Cn1nnc2ccccc21 | -2% | -2% | -1% | 0% | 32%
Nc1ccc(N=Nc2ccc(-c3ccc(O)cc3)cc2)c2ccc(S(=O)(=O)O)cc12 | -1% | 2% | 5% | 16% | 21%
CCCCS(=O)(=O)Nc1ccc(Nc2c3ccccc3nc3ccccc23)c(OC)c1 | -13% | -22% | -13% | 41% | 93% (active)
Nc1ccc2cc(Br)ccc2c1Br | -1% | -8% | -5% | -6% | 28%
CCOC(=O)/C(=C\c1ccc(F)cc1)C(C)=O | -35% | -17% | 62% | 95% (active) | 98% (active)
CC(C)C(=O)CC(Sc1ccc(N)cc1)c1ccccc1 (stereo not given) | -2% | -2% | 10% | 47% | 57%
O=C1C=CC(=Nc2cccc3c2-c2ccccc2C3=O)O1 | -3% | 12% | 79% (active) | 99% (active) | 99% (active)
O=C1C=C(Br)C(=O)c2ccccc21 | 13% | 28% | 90% (active) | 99% (active) | 99% (active)
